Only some compounds are listed: those with a hit (about 3.4% of all), similar ones and a draw of the others.
FBW7 act: human FBW7 E3 ligase activation, primary screen; 0.13% of 650,000 active; normalized activity (activation), % at 26.1 µM; AID 1259310; Q969H0; AlphaScreen FBW7–phospho-cyclin E peptide binding, activator screen; in the data active = normalized activity above about 1.9%;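 note: purified mutant Fbw7 with reduced substrate affinity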
GPR151 ag: activators of human GPR151 | PathHunter beta-arrestin GPR151 cells, luminescence | AID 1508602 | activation, % at 11.2 µM | 1% of 650,000 active | Q8TDV0; in the data active = activation above about 4.9%;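 note: 0% = median of compound wells and 100% = cells with positive control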
TEAD-YAP block: TEAD-YAP interaction inhibition | HEK-TIYL cells, TEAD-Gal4/YAP UAS-luciferase luminescence | inhibition, % at 9.12 µM | 1.4% of 640,000 active; in the data active = inhibition above about 32%;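 note: 0% = median of test compound wells and 100% = reference inhibitor wells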
MITF primary: inhibitors of human MITF. 0.91% of 650,000 active. AlphaScreen MITF homodimerization, bead proximity signal. inhibition, % at 2.6 µM; in the data active = inhibition above about 50%;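 note: 0% = vehicle wells with protein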
Target sequence (O75030 whole entry, looked up): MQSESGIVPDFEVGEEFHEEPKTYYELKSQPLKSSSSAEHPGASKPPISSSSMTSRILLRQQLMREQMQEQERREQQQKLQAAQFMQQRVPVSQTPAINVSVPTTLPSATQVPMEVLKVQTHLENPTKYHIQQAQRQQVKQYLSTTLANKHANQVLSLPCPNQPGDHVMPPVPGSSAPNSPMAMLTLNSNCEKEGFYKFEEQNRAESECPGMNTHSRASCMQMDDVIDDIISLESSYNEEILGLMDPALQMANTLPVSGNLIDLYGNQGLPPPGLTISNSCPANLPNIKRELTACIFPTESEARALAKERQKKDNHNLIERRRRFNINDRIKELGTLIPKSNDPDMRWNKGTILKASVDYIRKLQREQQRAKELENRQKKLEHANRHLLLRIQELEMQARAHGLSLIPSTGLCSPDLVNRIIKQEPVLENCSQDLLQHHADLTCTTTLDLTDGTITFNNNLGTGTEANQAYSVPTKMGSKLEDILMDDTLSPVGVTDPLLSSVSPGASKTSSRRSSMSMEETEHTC
Active calls of the source: *.

SMILES | FBW7 act | GPR151 ag | TEAD-YAP block | MITF primary
COc1ccc(Nc2nc(-c3c(C)nc4ccccn34)cs2)cc1 | -0.1 | 0.7 | 61.6* | -0.4
CN(C)C(CNC(=S)Nc1ccc(Br)cc1)c1cccnc1 (configuration not stated) | -0.1 | -0.3 | -2.2 | -7.1
Cc1noc(C)c1-c1nc(Nc2ccccc2)c2ncn(C3CCCCC3)c2n1 | -0.1 | -1.1 | 75.0* | 6.7
O=C(NCc1cccnc1)c1cn(-c2ccc(F)cc2F)c(=O)c2ccccc12 | 0.0 | -0.5 | 1.4 | -0.1
O=C(CSc1nnc(-c2cccnc2)n1-c1ccccc1Cl)Nc1nccs1 | 0.0 | -0.8 | 38.6* | 4.8
O=C(Oc1ccccc1)c1cc2ccccc2oc1=O | -0.1 | 0.5 | -3.1 | -2.4
COCCCNC(=O)c1ccc(C)c(Cl)c1 | 1.2 | 1.4 | -2.5 | 11.3
Cc1ccc2c(ccc(/C=C/c3ccc(N(C)C)cc3)[n+]2C)c1 | -0.4 | 3.6 | 41.5* | 15.7
CN(C)CCCN(C(=O)c1ccc(Br)s1)c1nc2c(F)cc(F)cc2s1 | 3.2* | 2.6 | -9.0 | -6.0
Cc1ccc2oc3nn(-c4ccccc4)c(=O)c-3cc2c1 | 0.8 | -0.9 | 53.5* | 8.6
COc1cc([C@@H]2c3cc4c(cc3[C@H](O)[C@H]3COC(=O)[C@H]23)OCO4)cc(OC)c1OC | -0.1 | 4.4 | 43.0* | 4.1
CCCCP(=Nc1ccccc1)(N(CC)CC)N(CC)CC | 0.2 | 1.2 | 92.1* | 8.4
CC(=O)Oc1ccc(C(=O)O/N=C(\N)c2ccncc2)cc1 | 0.7 | -8.3 | 31.9* | 15.7
COc1cc(-c2noc(C3CC(=O)N(c4ccc(C)cc4C)C3)n2)cc(OC)c1OC (configuration not stated) | -0.2 | -1.1 | 44.5* | -1.1
CCc1cccc(OCC(=O)Nc2nccs2)c1 | 0.0 | -2.7 | -6.1 | -12.9
CCc1nn2cc(-c3ccccc3)nc2s1 | 0.2 | -9.9 | 74.3* | 10.3
CCOC(=O)C1(CCSC)NC(c2cccs2)C2C(=O)N(CC)C(=O)C21 (configuration not stated) | -0.3 | -2.0 | 32.2* | 0.3
Cc1ccsc1/C=N/Nc1ccc(C(=O)O)cc1 | -0.1 | -6.4 | 49.1* | 1.1
CCN(CC)CCOCCOc1ccc(C(C)(C)C)cc1 | 0.4 | 0.4 | -10.2 | -6.5
O=C(Cn1ccc(=NCc2ccccc2)cc1)c1cccc([N+](=O)[O-])c1 | 0.0 | 0.0 | 32.9* | -32.2
CC1(Cc2ccc3c(c2)OCO3)C(=O)Nc2ccc(-c3cccnc3)cc21 (configuration not stated) | 0.2 | 0.7 | 42.1* | 10.6
c1ccc(-n2cnc3c(Nc4ccc(N5CCOCC5)cc4)nc(Nc4nccc5ccccc45)nc32)cc1 | 0.0 | 0.9 | 43.4* | 16.4
COc1ccc(Nc2nsc(C(=O)c3ccc(F)cc3)c2N)cc1 | -0.2 | -1.1 | 44.2* | -3.8
Nc1ncnc(N/N=C/c2cc(Br)cc(Br)c2O)c1[N+](=O)[O-] | 0.1 | 1.5 | -44.5 | 5.0
COc1cc(Nc2nc(NCCN3CCOCC3)c3ncn(-c4ccccc4)c3n2)cc(OC)c1OC | 0.5 | -0.1 | 41.9* | 6.6
SMILES | FBW7 act | GPR151 ag | TEAD-YAP block | MITF primary
CC(C)C(=O)Nc1ccc(NC(=O)c2ccco2)nc1 | 0.1 | -1.9 | 73.9* | 17.5
Cc1nn(-c2ccccc2)c(N2CCCCC2)c1/C=N/Nc1ccccn1 | -0.1 | -1.0 | 60.9* | 7.0
CCCCC1CN(CCC(=O)N[C@H]2CCCCNC2=O)Cc2ccccc2O1 (some centres not stated) | 0.2 | -0.9 | 2.6 | -7.0
COC(=O)c1cccc(N2C(=O)c3cccc([N+](=O)[O-])c3C2=O)c1 | 0.0 | -1.1 | 11.0 | 9.6
CC1CCN(S(=O)(=O)c2ccc(F)c(C(=O)Nc3ccc(F)cc3)c2)CC1 | 0.0 | 0.4 | -11.0 | -9.4
CCOc1cc(C(NC(=O)C(C)C)c2cc([N+](=O)[O-])c3cccnc3c2O)ccc1O (configuration not stated) | -0.6 | 1.0 | 8.9 | 34.9
O=C(O)CCC(=O)Nc1ccc(NC(=O)CCC(=O)O)c(Cl)c1 | -0.1 | 0.6 | 2.5 | -14.7
COc1cc2c(C(=O)N(C)c3ccccc3C)cn(CC(C)C)c(=O)c2cc1OC | 2.2* | 0.9 | -16.8 | -8.9
CCOC(=O)Nc1nc2ccc(OCC)cc2s1 | -0.1 | -0.6 | 0.7 | 7.9
Nc1nc(NCc2ccccc2)cc(-c2ccc3[nH]ccc3c2)n1 | -0.1 | -0.6 | 34.2* | 0.2
Cn1cc(-c2cc(Nc3ccc(-n4cncn4)cc3)ncc2Cl)cn1 | -0.1 | 1.7 | -24.3 | -4.8
COc1ccccc1-c1nnc(SCC(=O)Nc2ccccc2C#N)o1 | 0.3 | -1.5 | -29.6 | 8.2
COc1ccc(/C=C2\N=C(c3ccc(C)cc3)NC2=O)cc1 | 1.4 | 0.5 | 14.3 | 6.1
COc1ccccc1C(=O)N/N=C/c1c(O)ccc2ccccc12 | 0.1 | 0.9 | 37.0* | 12.3
CCCCc1ccc(N2C(=O)c3ccccc3NC2c2ccc(C(C)C)cc2)cc1 (configuration not stated) | 0.7 | -0.8 | -24.7 | 14.7
COCCNCCOCCOc1ccccc1 | -0.1 | 0.6 | 2.8 | 26.0
CC(=O)Nc1c2c(nn1-c1nc3ccccc3s1)CCC2 | 0.7 | -0.2 | -10.0 | 10.4
CCCCNC(=O)C(=O)Nc1ccccc1OCC | 2.3* | -0.1 | 0.0 | 2.7
COc1cc(C(=O)Nc2ccccc2-c2nnn(CC(N)=O)n2)cc(OC)c1OC | 0.0 | 0.3 | 9.5 | 2.8
Cc1nc(NCCNC(=O)COc2ccccc2)c2c3c(sc2n1)CCCC3 | 0.1 | -0.1 | 45.4* | 2.0
CSc1ccc(CN2CCN(C3CCN(Cc4ccccc4)CC3)CC2)cc1 | 0.1 | -1.1 | 15.4 | 45.5
O=C(CSc1ccc2nnc(-c3cccs3)n2n1)NCc1ccccc1 | -0.1 | -0.2 | -2.4 | 10.1
N#CC(C#N)=C(N)/C(C#N)=C/c1ccc(-c2cc(C(=O)O)cc(C(=O)O)c2)o1 | -0.6 | -0.9 | 1.8 | 62.6*
NC(=O)CSc1cn(CCNC(=O)c2cccc(C(F)(F)F)c2)c2ccccc12 | -0.1 | 1.0 | 9.6 | 1.3
CCc1sc(NC(=O)CN2CCCC2)nc1-c1ccccc1 | 0.0 | 0.8 | 21.8 | 4.5
SMILES | FBW7 act | GPR151 ag | TEAD-YAP block | MITF primary
Cc1nc2ccccn2c1C(=O)Nc1ccc(CC(=O)NCc2cccs2)cc1 | -0.1 | -1.1 | 54.8* | -9.9
Cc1ccc(-c2nc3cc(NC(=S)NC(=O)c4ccco4)ccc3o2)cc1 | 0.8 | 0.3 | -46.4 | 14.0
CC(C)Oc1ccc(C(=O)NCc2ccccc2)cc1 | 2.5* | -1.0 | -21.6 | 12.5
NS(=O)(=O)c1ccc(NNC(=S)NCCN2CCOCC2)cc1 | 0.4 | -1.1 | -4.4 | 18.4
COc1ccc(C)cc1NC(=O)Nc1nnc(N(C)Cc2ccccc2)s1 | -0.1 | 3.0 | 3.6 | 5.2
COc1ccc(CN(CCCN(C)C)CCCN(C)C)cc1OC | 0.0 | -0.2 | 1.3 | 34.5
CCOC(=O)C1=C(C)NC2=C(C(=O)CC(c3ccco3)C2)C1c1cccs1 (configuration not stated) | 0.4 | -1.2 | 63.1* | 9.6

Screening results (PubChem)
